The results in this text go back to PubChem BioAssay (Tox21).

Values joined by “and” are separate entries in the source; they are usually repeats but may differ in a detail not shown here. Equal values may be shown once. Inconclusive results are not listed. Active and inactive are the calls of the source. Calls come from the whole dose curve; as a rule, active = well fitted curve in the direction sought with a large enough effect in the repeat runs; inconclusive = weak or mixed curves; inactive = no such curve, though single readings can be large; an effect the other way counts as inactive or inconclusive.

Assay [1] concerns the target Cytochrome P450 2C9 (Homo sapiens) (UniProt P11712). Nature of the assay: Cytochrome P450 Family 2 Subfamily C Member 9 (CYP2C9) small molecule antagonists: luciferase reporter qHTS assay (AID 1671198). Particulars: P450-Glo CYP2C9 enzyme assay, luciferin luminescence; series mostly up to 115 µM. Put shortly:
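P450-Glo proluciferin substrate with CYP2C9 enzyme; 10 min RT preincubation, then NADPH regeneration 1 h at 37C; luciferin detection reagent 20 min RT, luminescence in relative luminescence units.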

Assay [2] has as its target Cytochrome P450 1A2 (Homo sapiens) (UniProt P05177). Nature of the assay: Cytochrome P450 Family 1 Subfamily A Member 2 (CYP1A2) small molecule antagonists: luciferase reporter qHTS assay (AID 1671199). The following applies: P450-Glo CYP1A2 enzyme, luciferin luminescence, 1 h; series mostly up to 115 µM. Put shortly: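 P450-Glo CYP1A2 enzyme–proluciferin substrate mix with compound 10 min at room temperature, then NADPH regeneration 1 h at room temperature. Luciferin detection reagent added, luminescence read after 20 min; furafylline positive control.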

Assay [3] concerns the target Voltage-gated inwardly rectifying potassium channel KCNH2 (Homo sapiens) (UniProt Q12809). Nature of the assay: Human Ether-a-go-go-Related Gene (hERG) channel small molecule antagonists: fluorescence cell-based qHTS assay (AID 1671200). Particulars: hERG-U2OS cells, FluxOR thallium flux fluorescence; series mostly up to 76.8 µM. Put shortly:
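Quantitative HTS in hERG-U2OS cells: thallium entry through the channel reports activity, read as continuous 480/540 nm fluorescence over 2 min after stimulus addition.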
Note: nearly all actives have a fitted effect of over 50% in size.
Potency is the fitted concentration of half-maximal effect.

Chain of Voltage-gated inwardly rectifying potassium channel KCNH2 (Homo sapiens) (Q12809 whole entry, looked up): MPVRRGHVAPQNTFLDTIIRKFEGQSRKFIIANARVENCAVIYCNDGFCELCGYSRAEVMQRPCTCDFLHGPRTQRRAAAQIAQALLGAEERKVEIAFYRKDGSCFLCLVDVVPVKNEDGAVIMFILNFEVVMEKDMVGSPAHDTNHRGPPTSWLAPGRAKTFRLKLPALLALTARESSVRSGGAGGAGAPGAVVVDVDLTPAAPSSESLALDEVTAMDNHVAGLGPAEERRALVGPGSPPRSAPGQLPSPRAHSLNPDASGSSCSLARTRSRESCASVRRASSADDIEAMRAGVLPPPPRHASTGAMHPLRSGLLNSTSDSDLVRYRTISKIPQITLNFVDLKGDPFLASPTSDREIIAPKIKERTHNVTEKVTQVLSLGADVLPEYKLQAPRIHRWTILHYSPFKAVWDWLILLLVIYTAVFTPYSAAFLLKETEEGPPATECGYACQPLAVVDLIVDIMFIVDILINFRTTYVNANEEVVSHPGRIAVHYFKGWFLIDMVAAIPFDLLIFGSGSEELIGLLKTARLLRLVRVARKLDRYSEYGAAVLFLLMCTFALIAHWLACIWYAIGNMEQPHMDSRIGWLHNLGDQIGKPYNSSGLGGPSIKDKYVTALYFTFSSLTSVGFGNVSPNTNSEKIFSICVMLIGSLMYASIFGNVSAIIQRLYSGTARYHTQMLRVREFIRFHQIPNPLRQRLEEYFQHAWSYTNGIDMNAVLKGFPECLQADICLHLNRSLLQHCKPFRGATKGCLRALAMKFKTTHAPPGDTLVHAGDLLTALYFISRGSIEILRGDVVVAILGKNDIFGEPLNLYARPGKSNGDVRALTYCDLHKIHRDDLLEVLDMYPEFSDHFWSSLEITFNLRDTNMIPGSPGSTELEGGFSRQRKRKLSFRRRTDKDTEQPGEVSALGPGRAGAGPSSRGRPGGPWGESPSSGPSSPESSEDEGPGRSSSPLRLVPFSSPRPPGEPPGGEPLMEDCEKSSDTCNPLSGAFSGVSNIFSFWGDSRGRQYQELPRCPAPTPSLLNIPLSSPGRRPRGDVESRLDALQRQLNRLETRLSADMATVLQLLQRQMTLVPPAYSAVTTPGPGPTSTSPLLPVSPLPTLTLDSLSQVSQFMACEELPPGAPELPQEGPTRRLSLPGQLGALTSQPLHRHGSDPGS
Chain of Cytochrome P450 1A2 (Homo sapiens) (P05177 whole entry, looked up): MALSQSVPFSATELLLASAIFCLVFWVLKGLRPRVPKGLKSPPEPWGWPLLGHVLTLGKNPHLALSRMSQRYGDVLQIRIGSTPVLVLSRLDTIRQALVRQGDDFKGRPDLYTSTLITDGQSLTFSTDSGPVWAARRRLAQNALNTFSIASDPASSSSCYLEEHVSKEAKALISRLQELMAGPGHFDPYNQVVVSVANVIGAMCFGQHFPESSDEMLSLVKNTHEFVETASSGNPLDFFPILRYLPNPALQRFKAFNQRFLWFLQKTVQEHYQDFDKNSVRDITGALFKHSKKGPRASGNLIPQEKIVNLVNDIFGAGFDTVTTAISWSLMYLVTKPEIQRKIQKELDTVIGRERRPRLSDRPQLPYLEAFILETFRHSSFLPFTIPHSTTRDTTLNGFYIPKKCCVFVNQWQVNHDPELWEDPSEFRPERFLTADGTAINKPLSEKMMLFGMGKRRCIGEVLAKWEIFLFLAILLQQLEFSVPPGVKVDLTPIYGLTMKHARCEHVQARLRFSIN
Chain of Cytochrome P450 2C9 (Homo sapiens) (P11712 whole entry, looked up): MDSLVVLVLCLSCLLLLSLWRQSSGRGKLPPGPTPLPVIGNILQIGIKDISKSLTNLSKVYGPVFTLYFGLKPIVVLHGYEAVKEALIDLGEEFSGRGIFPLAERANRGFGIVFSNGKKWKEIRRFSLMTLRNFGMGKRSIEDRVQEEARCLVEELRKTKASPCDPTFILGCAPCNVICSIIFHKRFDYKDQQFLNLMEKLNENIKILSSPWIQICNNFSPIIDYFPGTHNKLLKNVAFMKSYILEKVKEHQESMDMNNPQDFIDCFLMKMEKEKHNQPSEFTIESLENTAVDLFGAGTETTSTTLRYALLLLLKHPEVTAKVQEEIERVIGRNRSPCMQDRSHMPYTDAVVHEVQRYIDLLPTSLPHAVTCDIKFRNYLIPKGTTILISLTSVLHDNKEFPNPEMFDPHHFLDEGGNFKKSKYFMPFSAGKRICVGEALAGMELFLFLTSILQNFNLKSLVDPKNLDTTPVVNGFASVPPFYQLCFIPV

With `C/C=C/C=C/COC(=O)C(C)C`, the figures for the Potency in assay [1] and in assay [2] were 63.3 µM (active) and 35.6 µM (active), respectively. Further, in assay [3], the Potency result was “inactive”.
Consider `CC(=O)Oc1cc2c(s1)CCN(C(C(=O)C1CC1)c1ccccc1F)C2` (stereo not given), for which the Potency in assay [1] was 13.8 µM (active). Also, in assay [2], the Potency result was “inactive”.
As for `COC1=C(OC)C(=O)C(CCCCCCCCCCO)=C(C)C1=O`, the Potency in assay [1] is 11 µM (active); in assay [2], 15.5 µM (active). Besides, the Potency result in assay [3] was “inactive”.
As to `CCCCCCCCCCC[C@@H](C[C@@H]1OC(=O)[C@H]1CCCCCC)OC(=O)[C@H](CC(C)C)NC=O`, the Potency in assay [1] was 2.75 µM (active); in assay [2] it was 24.5 µM (active). For the same compound, in assay [3], the Potency result was “inactive”.
On to `ClCCl`, for which the Potency entry in assay [1], in assay [2] and in assay [3] was “inactive” throughout.
Regarding `C#C[C@]1(OC(C)=O)CC[C@H]2[C@@H]3CCC4=C/C(=N/O)CC[C@@H]4[C@H]3CC[C@@]21CC`, in assay [1], the Potency is 11 µM (active). For the same compound, the Potency entry in assay [2] and in assay [3] was “inactive” in each case.
Turning to `CN(C)[C@@H](CCOc1cccc2ccccc12)c1ccccc1`, the Potency in assay [1] was 15.5 µM (active); in assay [2], 7.76 µM (active); in assay [3] it was 6.01 µM (active).
For `CN1CCN(Cc2cc(-c3ccc4[nH]c(=O)oc4c3)co2)[C@@H](c2ccc(F)cc2)C1`, the Potency entry in assay [1] and in assay [2] was “inactive” throughout.
Turning to `O=C(c1ccc(O)c(O)c1)c1ccc(O)cc1O`, the Potency result in assay [1] and in assay [3] was “inactive” each time. The Potency in assay [2] was 31.7 µM (active).
In the case of `CCCCCC/C=C\CCCCCCCC(=O)O`, in assay [1], the Potency is 71 µM (active). Moreover, the Potency result in assay [2] and in assay [3] was “inactive” in each case.
Consider `CCCCCCCCCCCCOCCOCCOCCOCCOCCOCCOCCOCCOCCO`, for which, in assay [1], the Potency was 15.5 µM (active).
In the case of `CCCCNS(=O)(=O)c1ccc(C)cc1`, the Potency in assay [1] was 22.4 µM (active); in assay [2], 31.7 µM (active). Also, the Potency result in assay [3] is “inactive”.
Consider `CC[N+](CC)(CC)CCOC(=O)C(C1CCCC1)C1CCCC1`, for which the Potency result in assay [1] was “inactive”.
Take `CC/C=C\CCCCCO`: the Potency entry in assay [1], in assay [2] and in assay [3] was “inactive” throughout.
For `C#C[C@]1(O)CC[C@H]2[C@@H]3[C@H](C)CC4=C(CCC(=O)C4)[C@H]3CC[C@@]21C`, the Potency was 13.8 µM (active) in assay [1] and 24.5 µM (active) in assay [2]. The Potency entry in assay [3] is “inactive”.
As for `CCCCCCCC`, the Potency result in assay [1], in assay [2] and in assay [3] was “inactive” throughout.
Turning to `O=C(O)c1cc(O)c2ccccc2c1O`, the Potency in assay [1] is 15.9 µM (active); in assay [2] it was 5.64 µM (active).
With `CNC(=O)c1ccccc1Sc1ccc2c(/C=C/c3ccccn3)n[nH]c2c1`, the Potency in assay [1] is 6.92 µM (active); in assay [2], 2.75 µM (active). In addition, in assay [3], the Potency entry is “inactive”.
As to `C#Cc1ccc(-c2ccccc2F)cc1`, the Potency in assay [1] is 15.5 µM (active); in assay [2], 0.911 µM (active). For the same compound, the Potency entry in assay [3] was “inactive”.
Take `C#CC1(O)CC[C@H]2[C@@H]3CCC4=CCCC[C@@H]4[C@H]3CC[C@@]21C` (stereo not given in full): the Potency in assay [1] was 7.1 µM (active) and 6.92 µM (active); in assay [2] it was 39.9 µM (active).
Consider `c1ccc(C(O[C@@H]2CCCN(CCc3ccc4c(c3)OCO4)C2)c2ccccc2)cc1`, for which the Potency in assay [1] is 17.8 µM (active); in assay [2], 39.9 µM (active); in assay [3], 0.977 µM (active).
In the case of `COc1cc(S(=O)(=O)O)c(C)cc1N=Nc1c(O)ccc2cc(S(=O)(=O)O)ccc12`, the Potency in assay [1] was 39.9 µM (active); in assay [2], 35.6 µM (active). Also, the Potency result in assay [3] was “inactive”.
As to `CCCC(=O)OCOC(=O)C1=C(C)NC(C)=C(C(=O)OC)C1c1cccc(Cl)c1Cl` (stereo not given), the Potency in assay [1] was 2.19 µM (active).
In the case of `COc1ccc2cc1Oc1ccc(cc1)C[C@H]1c3c(cc4c(c3Oc3cc5c(cc3OC)CCN(C)[C@@H]5C2)OCO4)CCN1C`, the Potency is 30.9 µM (active) in assay [1] and 9.52 µM (active) in assay [3]. The Potency entry in assay [2] is “inactive”.
On the same counts, the results for `CCCCCCCC/C=C\CCCCCCCCN` are 38.9 µM (active), “inactive” and 12.9 µM (active).
As to `O=C1CCCCCCCCCCCCCCCO1`, the Potency result in assay [1], in assay [2] and in assay [3] was “inactive” each time.
As to `O=C(O)CCN(C1(C(=O)NO)CCCC1)S(=O)(=O)c1ccc(Oc2ccc(F)cc2)cc1`, the Potency result in assay [1], in assay [2] and in assay [3] was “inactive” throughout.
Turning to `CN(C)Cc1ccccc1O`, the Potency result in assay [1], in assay [2] and in assay [3] was “inactive” in each case.
In the case of `COc1c(C)c2c(c(O)c1C/C=C(\C)CCC(=O)OCCN1CCOCC1)C(=O)OC2`, in assay [1], the Potency was 13.8 µM (active). For the same compound, the Potency entry in assay [2] and in assay [3] was “inactive” each time.
As to `CCC(COC(=O)CCS)(COC(=O)CCS)COC(=O)CCS`, the Potency in assay [1] is 28.3 µM (active).
`Cc1ccc(-c2ccccc2)cc1`: the Potency result in assay [1] and in assay [2] was “inactive” in each case.
Consider `O=[N+]([O-])c1ccc(O)cc1C(F)(F)F`, for which the Potency in assay [1] is 22.4 µM (active); in assay [2] it was 35.6 µM (active). The Potency entry in assay [3] is “inactive”.
For `Cc1nc2n(c(=O)c1CCN1CCC(c3noc4cc(F)ccc34)CC1)CCCC2`, the Potency result in assay [1] was “inactive”.
Consider `Cc1cccc(C(=O)O)c1O`, for which the Potency result in assay [1], in assay [2] and in assay [3] was “inactive” in each case.
With `CC(C)(C)NSc1nc2ccccc2s1`, the values for the Potency in assay [1] and in assay [2] were 16.2 µM (active) and 32.2 µM (active), respectively. Also, in assay [3], the Potency entry is “inactive”.
With `Nc1nc2c(ncn2COCCO)c(=O)[nH]1`, the Potency entry in assay [1] and in assay [2] was “inactive” in each case.
For the compound `Cc1cccc(C)c1NC(=O)c1ccc(N)cc1`, the Potency entry in assay [1], in assay [2] and in assay [3] was “inactive” each time.
